# A3G deaminase: APOBEC3G (human) deaminase inhibition | recombinant A3G, ssDNA deamination FAM/TAMRA fluorescence | AID 493012 | actives 0.28% (n = 330,000) | inhibition, % at 20 µM;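 active = inhibition of at least 40% at 20 µM, with no more than 30% in the related APOBEC3A deaminase screen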
# Target sequence (Q9HC16 whole entry, looked up): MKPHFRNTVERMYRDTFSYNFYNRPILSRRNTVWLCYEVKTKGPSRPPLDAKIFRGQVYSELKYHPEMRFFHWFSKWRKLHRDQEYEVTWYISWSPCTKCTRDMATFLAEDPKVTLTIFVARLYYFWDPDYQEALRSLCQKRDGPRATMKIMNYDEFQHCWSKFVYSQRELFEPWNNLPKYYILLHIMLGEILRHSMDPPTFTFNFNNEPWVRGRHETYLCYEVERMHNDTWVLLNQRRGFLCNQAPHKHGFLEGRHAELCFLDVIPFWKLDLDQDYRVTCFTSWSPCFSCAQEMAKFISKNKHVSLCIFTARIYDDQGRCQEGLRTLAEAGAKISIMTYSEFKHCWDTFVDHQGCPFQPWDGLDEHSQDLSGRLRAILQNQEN
# NRP1-CendR mod: modulators of CendR peptide binding to human neuropilin-1 | FAM-RPARPAR peptide binding to NRP-1, fluorescence polarization | inhibition, % at 25 µM | actives 0.85% (n = 360,000) | AID 602438;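 active = inhibition or corrected inhibition above about 18%, plus a signal ratio from 0.5 to 1.5, limit read from the data, passing the limit was not always enough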
# ADAM17 inh: inhibitors of human ADAM17; P78536; recombinant ADAM17, EDANS/DABCYL FRET peptide cleavage; inhibition, % at 6.95 µM; actives 0.83% (n = 370,000); AID 720648;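 active = inhibition above the mean of compounds lying between control limits plus 3 SD, set per campaign, cut at about 8.5% in these data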
# ADAM10 inh: inhibitors of human ADAM10; O14672; recombinant ADAM10, EDANS/DABCYL FRET peptide cleavage, 3 h; inhibition, % at 7 µM; actives 0.62% (n = 370,000);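 active = inhibition above a per-campaign cutoff equal to the mean of compounds falling between control-based bounds plus 3 SD, cut at about 20% in these data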
# A3A deaminase: human APOBEC3A DNA deaminase inhibition; P31941; recombinant A3A, FAM/TAMRA ssDNA deamination fluorescence; actives 0.41% (n = 330,000); inhibition, % at 20 µM;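 active = at least 40% inhibition at 20 µM here, with at most 30% in a related deaminase screen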
# Target sequence (P31941 whole entry, looked up): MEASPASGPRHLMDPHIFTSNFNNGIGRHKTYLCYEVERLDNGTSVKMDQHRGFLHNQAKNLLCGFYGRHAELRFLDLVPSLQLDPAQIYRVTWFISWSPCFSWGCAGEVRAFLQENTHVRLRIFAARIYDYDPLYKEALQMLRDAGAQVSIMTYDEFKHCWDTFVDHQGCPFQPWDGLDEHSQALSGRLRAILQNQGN
# ADAM10 ctr: counter-screen for ADAM17 exosite inhibitors: inhibitors of human ADAM10; shares compounds with ADAM17 inh; recombinant ADAM10, EDANS/DABCYL FRET peptide cleavage, 3 h; inhibition, % at 6.95 µM; actives 47% (n = 2,900); AID 743256;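 active = mean inhibition over the triplicate runs exceeds the activity threshold set in the earlier primary screen, cut at about 20% in these data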
# ADAM17 confirm: human ADAM17 inhibition, confirmation. actives 65% (n = 2,900). recombinant ADAM17, EDANS/DABCYL QFRET peptide cleavage. AID 743257. shares compounds with ADAM17 inh. inhibition, % at 6.95 µM;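 active = mean inhibition across replicates above the hit cutoff set in the primary screen, cut at about 8.5% in these data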
# A number is an active result; n = inactive; x = no result given. Hits are enriched below; roughly 2.4% of the tested compounds scored in any of these assays.
SMILES,A3G deaminase,NRP1-CendR mod,ADAM17 inh,ADAM10 inh,A3A deaminase,ADAM10 ctr,ADAM17 confirm
COc1cccc(CNC(=O)[C@H]2CCCN2C(=O)[C@H]2CCCN2C(=O)c2cccc(Cl)c2)c1,x,x,n,n,x,x,x
Cc1ccc2oc(=O)c(/C=C(\O)C(C)(C)C)nc2c1,n,n,n,n,n,x,x
COc1ccc(NC(=O)c2cc(-c3cc(Cl)ccc3C)n[nH]2)c(OC)c1,x,n,9.9,n,x,23,11
O=C(c1ccc(CS(=O)Cc2ccccc2Cl)o1)N1CCN(c2cccc(Cl)c2)CC1 (centres undefined),n,n,15,n,n,n,9.0
CCCCNC(=O)C1CCCN1C(=O)Nc1cccc(C)c1 (centres undefined),x,x,n,n,x,x,x
CC(C)C(c1nnnn1Cc1ccco1)N1CCN(c2cccc(Cl)c2)CC1 (centres undefined),n,n,14,n,n,n,n
Cc1ccc(S(=O)(=O)N2CCC(C(=O)OC(C)C(=O)NCc3ccccc3)CC2)cc1C (centres undefined),n,n,9.7,n,n,n,n
Cc1ccc(Cn2cc(CN3[C@H](CC(C)C)COc4cc(Br)ccc4S3(=O)=O)nn2)cc1,x,x,n,n,x,x,x
COc1ccc(-c2csc(NC(=O)C3COc4ccccc4O3)n2)cc1OC (centres undefined),n,n,8.9,n,n,n,10
O=C(NCc1ccccc1)[C@H]1CCCN1C(=O)[C@H]1CCCN1C(=O)c1ccccc1C(F)(F)F,x,x,n,n,x,x,x
Cc1nn(-c2ccccc2)c(C)c1/C=N\N1CCN(Cc2ccccc2Cl)CC1,x,x,n,n,x,x,x
COC(=O)C1CCN(c2ccc([N+](=O)[O-])cc2)CC1,n,n,10,n,n,n,n
N=c1c2c(ccn1CCCCc1ccccc1)Oc1ccc3ccccc3c1C2c1ccccc1 (centres undefined),x,x,9.6,n,x,20,14
COC(=O)[C@H](CC(C)C)N(CCc1cn(Cc2ccc(C)cc2)nn1)S(=O)(=O)c1ccc(F)cc1Br,x,x,n,n,x,x,x
CC(C)NC(=O)N(C)C[C@H]1Oc2ccc(NC(=O)Nc3ccccc3)cc2C(=O)N([C@@H](C)CO)C[C@@H]1C,n,n,11,n,n,n,n
COc1ccc(/C(C)=N/NC(=O)Cc2cc(=O)[nH][nH]2)cc1OC,x,x,n,n,x,x,x
COC(=O)[C@H](CC(C)C)N(CCc1cn(Cc2ccccc2)nn1)S(=O)(=O)c1ccccc1Br,x,x,8.7,n,x,n,12
CCCCCCC12C(=Cc3cc(C)ccc31)c1ccccc1C(CC(=O)NCc1ccccc1)N2C(=O)OC (centres undefined),x,x,n,n,x,x,x
Cc1cccc(C)c1OCc1nnc(SCC(=O)Nc2nccs2)o1,n,n,n,n,n,x,x
O=C(NCc1ccco1)c1ccc(S(=O)(=O)N2CCCc3ccccc32)cc1,n,n,10,n,n,n,n
CCN(CC)C(=O)C1CC(=O)N(c2ccc(F)c(Cl)c2)C1 (centres undefined),n,n,9.5,n,n,n,n
N#CC1=C(N)NC(SCc2ccccc2)=C(C#N)C12CCCC2,n,n,n,n,n,x,x
Cc1cc(N2CCCC2=O)cc(C)c1S(=O)(=O)NCCOc1ccc(C(C)(C)C)cc1,n,n,11,n,n,n,n
CC1CCN(c2ccc(C(=O)O)cc2NS(=O)(=O)c2ccccc2[N+](=O)[O-])CC1,x,x,n,n,x,x,x
COc1ccc(C(=S)N2CCN(c3ccccc3C)CC2)cc1,n,n,9.4,n,n,n,n
SMILES,A3G deaminase,NRP1-CendR mod,ADAM17 inh,ADAM10 inh,A3A deaminase,ADAM10 ctr,ADAM17 confirm
CC(C)NC(=O)N(C)C[C@H]1Oc2ccc(NC(=O)Cc3ccccc3)cc2C(=O)N([C@H](C)CO)C[C@@H]1C,n,n,9.1,n,n,n,n
COCC(C)n1c(SCC(=O)NC(=O)NCc2ccccc2)nc2ccccc2c1=O (centres undefined),n,n,10,n,n,n,n
CC(C)NS(=O)(=O)c1ccc(CCC(=O)N2CCc3ccccc3C2)cc1,n,n,n,n,n,x,x
O=[N+]([O-])c1ccc(-c2cnc(SC(c3ccccc3)c3ccccc3)[nH]2)cc1,n,n,10.0,n,n,33,14
C/C(=N\NC(=S)NCCc1ccccc1)c1ccc(Cl)cc1,n,n,9.6,n,n,n,n
Cc1[nH]c2ccccc2c1C(=O)COC(=O)c1c(-c2ccccc2Cl)noc1C,n,n,9.5,n,n,33,18
CC(C)CN(C(=O)COC(=O)CCC(=O)c1ccc(F)cc1)c1c(N)n(Cc2ccccc2)c(=O)[nH]c1=O,n,n,13,n,n,n,n
COc1c(C(CC(C)C)OC(C)=O)ccc2c1C(=O)OCc1cc(C)cc(O)c1O2 (centres undefined),n,n,12,n,n,27,16
Cc1cccc(NC(=S)N=Nc2c(O)[nH]c3ccccc23)c1,n,n,9.9,n,n,27,13
COC(=O)[C@]12C[C@H](CC(=O)N3CCSCC3)C(=O)N(CCC3=CCCCC3)C1=C[C@H](C1CCCC1)O[C@@H]2C,x,x,n,n,x,x,x
CCn1c(COc2ccccc2C)nnc1SCC(=O)N1CCN(c2ccccc2)CC1,n,n,n,n,n,x,x
O=C(Nc1cccc(-n2cccn2)c1)C1CCCN(Cc2ccccc2F)C1 (centres undefined),n,n,11,n,n,n,n
CCOC(=O)C1=C(C(=O)OCC)C2N(Cc3ccc(C#N)cc3)c3ccccc3[C@@]23C[C@@H](C(=O)OC)N(S(=O)(=O)c2ccc(C#N)cc2)C3=N1 (some centres undefined),x,x,n,n,x,x,x
O=C(c1[nH]c(C(F)(F)F)nc1-c1ccccc1)N1CCC(Cc2ccccc2)CC1,x,n,12,n,x,n,n
Cc1ccc(Cn2c(C(CO)Nc3nc(-c4ccc(Cl)c([N+](=O)[O-])c4)cs3)nc3ccccc32)cc1 (centres undefined),n,n,17,n,n,n,9.7
CCOc1ccc2nc(NC(=O)C3CCN(S(=O)(=O)c4cnc[nH]4)CC3)sc2c1,n,n,8.7,n,n,n,n
C[C@@H](O[Si](c1ccccc1)(c1ccccc1)C(C)(C)C)[C@@H]1NC(=O)[C@@H]2C[C@]3(Br)c4ccccc4N(S(=O)(=O)c4ccccc4)[C@@H]3N2C1=O,x,x,n,n,x,x,x
CCCCCN1CCCCC(NC(=O)Cc2ccccc2)C1=O (centres undefined),x,x,n,n,x,x,x
CCC(=O)N(CCC(c1ccccc1)c1ccco1)Cc1cccs1 (centres undefined),n,n,9.8,n,n,n,n
CC(=O)Nc1ccc(SC[C@H](Cc2ccccc2)N2CC[C@@H](O)CCC2=O)cc1,n,n,n,n,n,x,x
OCCN1CCN(C(=S)c2ccc(Cl)cc2)CC1,n,n,n,n,n,x,x

# Source: PubChem
